Experimental data taken from PubChem BioAssay (NCATS).
“And” between values parts separate entries of the source, which are not always exact repeats. Identical values can stand only once. Results filed as inconclusive are left out. A number with no mark means an inactive call. The source made the active and inactive calls. Calls follow the shape of the dose curve; as a rule, active = well fitted curve in the direction sought with a large enough effect; inconclusive = small, poorly fitted or top-dose-only effect, or another doubt; inactive = no such curve, though single readings can be large; an effect the other way counts as inactive or inconclusive.

What was measured:
[1] = target: Cellular tumor antigen p53 (Homo sapiens) (UniProt P04637); experiment: Primary qHTS for small molecule compounds that upregulate eGFP-tagged delta133p53alpha (in N-terminal) cells. (AID 2060322); details: NCI-H358 eGFP-delta133p53alpha fluorescence, 24 h; activation: stronger effect = higher value; also: nearly all actives have a fitted effect of over 75% in size;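 as to activation: cells pre-induced with doxycycline then dosed without doxycycline; series mostly up to about 56 µM; 0% = DMSO vehicle and 100% = reference activator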
Sequence of Cellular tumor antigen p53 (Homo sapiens) (P04637 whole entry, looked up): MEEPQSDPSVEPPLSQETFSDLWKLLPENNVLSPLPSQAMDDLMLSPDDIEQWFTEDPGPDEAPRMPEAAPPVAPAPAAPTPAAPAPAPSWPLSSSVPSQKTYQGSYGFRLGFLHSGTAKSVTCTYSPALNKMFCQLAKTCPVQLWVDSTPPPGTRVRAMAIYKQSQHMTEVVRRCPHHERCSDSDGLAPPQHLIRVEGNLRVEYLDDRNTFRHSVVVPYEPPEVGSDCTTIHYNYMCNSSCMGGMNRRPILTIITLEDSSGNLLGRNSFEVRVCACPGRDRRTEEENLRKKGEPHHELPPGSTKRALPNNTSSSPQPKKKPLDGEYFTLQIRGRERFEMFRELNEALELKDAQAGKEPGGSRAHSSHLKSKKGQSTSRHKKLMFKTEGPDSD
Summary of the method: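 NCI-H358 cells pre-induced 24 h with 10 ng/ml doxycycline for eGFP-delta133p53alpha, plated dox-free and exposed 24 h at 37C to titrated compounds. Fixed, Hoechst-stained; gated GFP peak intensity by laser scanning cytometry, normalized to DMSO (0%) and 57.5 uM 5-azacytidine (100%).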

[2] = BET inhibitor-based combinations targeting novel dependencies in MECOM-rearranged (r) AML: SET-2 cell line (AID 2202231); details: SET-2 AML cells viability, CellTiter-Glo luminescence, 48 h; viability: stronger effect = lower value, concentration not given here; also: nearly all actives have a fitted effect of over 35% in size;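 as to viability: plate controls were DMSO treated cells for no effect and wells without cells for full effect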
Summary of the method: (§1)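 Readout: CellTiter-Glo luminescence. Exposure: 48 h, 11 concentrations, 500 cells/well. Metric: AUC and within-line Z-AUC after DMSO/empty-well normalization.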

[3] = BET inhibitor-based combinations targeting novel dependencies in MECOM-rearranged (r) AML: OCI-AML3 cell line (AID 2202232); details: Potency: OCI-AML3 viability; also: nearly all actives have a fitted effect of over 35% in size
Summary of the method: as §1

[4] = BET inhibitor-based combinations targeting novel dependencies in MECOM-rearranged (r) AML: MV-4-11 cell line (AID 2202233); also: nearly all actives have a fitted effect of over 45% in size
Summary of the method: (§2)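 Seeding density was 500 cells/well, and drug exposure lasted 48 hr under standard culture conditions. Read-out used CellTiter-Glo reagent with a 15 min room-temperature incubation before luminescence measurement; AUC and Z-AUC summarize the normalized responses.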

[5] = BET inhibitor-based combinations targeting novel dependencies in MECOM-rearranged (r) AML: UCSD-AML1 cell line (AID 2202235); also: nearly all actives have a fitted effect of over 40% in size
Summary of the method: as §2

[6] = BET inhibitor-based combinations targeting novel dependencies in MECOM-rearranged (r) AML: AML-191 cell line (AID 2202236; also: nearly all actives have a fitted effect of over 35% in size)
Summary of the method: as §1

[7] = BET inhibitor-based combinations targeting novel dependencies in MECOM-rearranged (r) AML: AML-194 cell line (AID 2202237; also: nearly all actives have a fitted effect of over 40% in size)
Summary of the method: as §1

[8] = BET inhibitor-based combinations targeting novel dependencies in MECOM-rearranged (r) AML: HNT-34 cell line (AID 2202234); also: nearly all actives have a fitted effect of over 35% in size
Summary of the method: as §2
Potency is read from the fitted curve at half-maximal effect.

Structure (SMILES) | activation [1] | viability [2] [%] | Potency [3] | Potency [4] | Potency [5] | Potency [6] | Potency [7] | Potency [8] | Potency [2] | Potency [1]
NC(=O)c1ccc(-c2nc(-c3ccc4c(c3)OCO4)c(-c3ccccn3)[nH]2)cc1 | -10.5% | 112 | inactive | inactive | inactive | inactive | inactive | – | – | –
CCOC(=O)[C@H](CCc1ccccc1)N[C@@H](C)C(=O)N1[C@H](C(=O)O)C[C@@H]2CCC[C@@H]21 | 5.08% | 108 | inactive | inactive | – | inactive | inactive | inactive | – | –
Nc1nc(Cl)nc2c1ncn2[C@@H]1O[C@H](CO)[C@@H](O)[C@@H]1F | -10.7% | – | 0.148 µM (active) | 0.209 µM (active) | 0.0263 µM (active) | 0.0742 µM (active) | – | – | 0.263 µM (active) | –
Nc1ccn([C@@H]2CS[C@H](CO)O2)c(=O)n1 | -9.96% | 113 | inactive | inactive | – | inactive | inactive | inactive | – | –
CC(=O)SCC(Cc1ccccc1)C(=O)NCC(=O)OCc1ccccc1 (centres undefined) | 16.6% | 105 | inactive | inactive | inactive | inactive | inactive | – | – | –
CN1CCN(c2cc(C(=O)Nc3ccc4c(c3)-c3c(c(C(N)=O)nn3-c3ccc(F)cc3)CC4)c(Cl)cn2)CC1 | 10.2% | – | 16.6 µM (active) | 7.42 µM (active) | – | 8.33 µM (active) | 8.33 µM (active) | 7.42 µM (active) | 8.33 µM (active) | –
Cc1ccc(C(=O)Nc2cccc(C(F)(F)F)c2)cc1Nc1nc(-c2cccnc2)nc2c1cnn2C | 9.99% | – | 8.33 µM (active) | 16.6 µM (active) | – | 8.33 µM (active) | 10.5 µM (active) | 9.34 µM (active) | 20.9 µM (active) | –
O=C(O)CCCCC(CCSCc1ccccc1)SCc1ccccc1 (centres undefined) | 1.42% | 107 | inactive | – | inactive | inactive | inactive | inactive | – | –
COc1ccc([C@@H]2CNC(=O)C2)cc1OC1CCCC1 | 7.46% | 118 | inactive | – | inactive | inactive | inactive | inactive | – | –
Nc1nc(N)nc(-c2cc(Cl)ccc2Cl)n1 | 2.82% and 12% | 105 | inactive | – | inactive | inactive | inactive | inactive | – | –
COc1ccc(CC2=NN3C([C@@H](CCc4ccccc4)[C@@H](C)O)=NC(C)C3C(=O)N2)cc1OC (some centres undefined) | -13.9% | 101 | 7.42 µM (active) | – | inactive | 16.6 µM (active) | inactive | 18.6 µM (active) | – | –
CN1CCN2c3ncccc3Cc3ccccc3C2C1 (centres undefined) | -22.2% | 102 | inactive | inactive | inactive | – | inactive | – | – | –
Cc1ccc(C(=O)c2cc(O)c(O)c([N+](=O)[O-])c2)cc1 | 1.67% and 0.973% | 104 | inactive | – | inactive | – | inactive | inactive | – | –
O=C(Nc1cccc(Cl)c1)Nc1ncc(CCNc2ncnc3ccsc23)s1 | -7.26% | – | 0.166 µM (active) | – | inactive | – | – | inactive | 20.9 µM (active) | –
CC(C)(C)NC(=O)[C@H]1CC[C@H]2[C@@H]3CC[C@H]4NC(=O)C=C[C@]4(C)[C@H]3CC[C@]12C | -14.2% and -4.21% | 98.4 | inactive | – | inactive | inactive | inactive | inactive | – | –
COc1ccc(Nc2nccc(NCCO)n2)cc1 | 25.6% | 106 | 23.5 µM (active) | – | inactive | inactive | inactive | inactive | – | –
CCn1cc(C(=O)O)c(=O)c2cc(F)c(N3CCN(C)CC3)cc21 | -2.51% and -35.6% | 97.2 | inactive | – | inactive | inactive | inactive | inactive | – | –
O=C1c2cccc(O)c2C(=O)c2c(O)cc(CO)cc21 | -5.26% | 116 | inactive | – | inactive | inactive | inactive | inactive | – | –
CC(C)Oc1cc(Nc2nc(N[C@@H](C)c3ccc(F)cn3)ncc2Cl)[nH]n1 | – | – | 16.6 µM (active) | 0.0934 µM (active) | – | 0.417 µM (active) | – | – | 18.6 µM (active) | 24.3 µM (active)
COc1cccc2c1C(=O)c1c(O)c3c(c(O)c1C2=O)C[C@@](O)(C(=O)CO)C[C@@H]3O[C@H]1C[C@H](N)[C@@H](O)[C@H](C)O1 | -26.9% | – | 0.148 µM (active) | 0.0372 µM (active) | 0.132 µM (active) | 0.372 µM (active) | 0.417 µM (active) | – | 1.18 µM (active) | –
COC(=O)Nc1cc(Nc2cc(NC3CC3)c3ncc(C#N)n3n2)c(Cl)c(N2CCN(C)CC2)c1 | -10.3% | – | 3.32 µM (active) | – | 2.63 µM (active) | 2.63 µM (active) | 2.63 µM (active) | 1.32 µM (active) | 2.95 µM (active) | –

Structure (SMILES) | activation [1] | viability [2] [%] | Potency [3] | Potency [4] | Potency [5] | Potency [6] | Potency [7] | Potency [8] | Potency [2] | Potency [1]
CCNC(=O)c1cc2c(-c3cc(OCCN4CCCC4)c(Cl)cc3Cl)nc(N)nc2s1 | -12.6% | – | 2.04 µM (active) | – | 1.29 µM (active) | 1.82 µM (active) | – | 1.82 µM (active) | 2.88 µM (active) | –
O=C1c2ccccc2-[n+]2ccc3c([nH]c4ccccc43)c21 | – | – | 1.86 µM (active) | – | 1.86 µM (active) | 1.66 µM (active) | 2.35 µM (active) | 1.86 µM (active) | 2.63 µM (active) | 15.3 µM (active)
CN(C(Cc1ccc(OS(=O)(=O)c2cccc3cnccc23)cc1)C(=O)N1CCN(c2ccccc2)CC1)S(=O)(=O)c1cccc2cnccc12 (centres undefined) | 8.08% | 92.1 | inactive | 7.42 µM (active) | – | 9.34 µM (active) | – | – | – | –
CC(C)(C)COc1ccc(-n2cc(C(=O)O)cn2)cc1C#N | -16.6% | 95.2 | 10.5 µM (active) | inactive | – | – | inactive | – | – | –
N#CNC(=NCCCCCCOc1ccc(Cl)cc1)Nc1ccncc1 | 37.2% | – | 0.0105 µM (active) | 0.0372 µM (active) | – | 0.0186 µM (active) | – | – | 13.2 µM (active) | –
CC(C(C)N1CC(=O)NC(=O)C1)N1CC(=O)NC(=O)C1 (centres undefined) | 25.1% | 107 | 5.9 µM (active) | 1.18 µM (active) | – | 9.34 µM (active) | inactive | – | – | –
O=c1cc(N2CCOCC2)oc2c(-c3cccc4c3sc3ccccc34)cccc12 | 27.5% | – | 8.33 µM (active) | 4.17 µM (active) | – | 5.9 µM (active) | – | – | 9.34 µM (active) | –
Cc1cccc(-c2nn(C(=S)Nc3ccccc3)cc2-c2ccnc3ccccc23)n1 | 44.1% | 97.5 | inactive | inactive | inactive | inactive | inactive | – | – | –
NC(=O)c1cccc(-c2cccc(OC(=O)NC3CCCCC3)c2)c1 | -16.3% | 103 | inactive | – | inactive | inactive | inactive | inactive | – | –
C[C@H]1C[C@@H]2[C@H]([C@@H](O)C[C@@]3(C)[C@H]2CC[C@]3(O)C(=O)CO)[C@@]2(C)C=CC(=O)C=C12 | 5.86% | 114 | inactive | inactive | inactive | – | 0.209 µM (active) | – | – | –
CC1(C)CCC(C)(C)c2cc(NC(=O)c3ccc(C(=O)O)cc3)ccc21 | -13% and 3.42% | 80.9 | inactive | – | inactive | 0.0021 µM (active) | inactive | 1.66 µM (active) | – | –
COc1cc(S(C)(=O)=O)ccc1Nc1nc2ccc(-c3ccc(NC(=O)[C@H](C)c4ccc(F)cc4)cc3)cn2n1 | -11.7% | – | 0.934 µM (active) | 1.18 µM (active) | 1.32 µM (active) | – | 1.32 µM (active) | – | 0.235 µM (active) | –
CC(NCCc1ccc(O)cc1)C(O)c1ccc(O)cc1 (centres undefined) | -5.46% | 112 | inactive | – | inactive | inactive | inactive | inactive | – | –
COc1ccc2cc3[n+](cc2c1OC)CCc1cc2c(cc1-3)OCO2 | -7.97% | – | 4.17 µM (active) | – | inactive | – | – | 23.5 µM (active) | 16.6 µM (active) | –
NC(N)=NC(N)=NCCc1ccccc1 | -18.4% and -5.97% | – | 16.6 µM (active) | – | inactive | inactive | inactive | inactive | 13.2 µM (active) | –
Cn1c(=O)c(Oc2ccc(F)cc2F)cc2cnc(NC3CCOCC3)nc21 | -33.7% | 115 | inactive | – | inactive | inactive | inactive | inactive | – | –
CCC(=O)O[C@]1(C(=O)SCF)[C@H](C)C[C@H]2[C@@H]3C[C@H](F)C4=CC(=O)C=C[C@]4(C)[C@@]3(F)[C@@H](O)C[C@@]21C | 17.6% and 0.401% | 114 | inactive | – | inactive | inactive | – | inactive | – | –
CN(C)CCc1c[nH]c2ccc(CS(=O)(=O)N3CCCC3)cc12 | -5.58% | 115 | inactive | – | inactive | inactive | inactive | inactive | – | –
Nc1nc(-c2nn(Cc3ccccc3F)c3ncccc23)nc(N)c1N1CCOCC1 | 6.49% | 123 | 0.0018 µM (active) | – | inactive | inactive | inactive | inactive | – | –
CCCCCOC(=O)Nc1nc(=O)n([C@@H]2O[C@H](C)[C@@H](O)[C@H]2O)cc1F | -37.9% | 110 | inactive | – | inactive | – | inactive | inactive | – | –
